Assay results: ChEMBL document CHEMBL4513216, “Probing the Open Global Health Chemical Diversity Library for Multistage-Active Starting Points for Next-Generation Antimalarials” (ACS Infect Dis, 2020)
The campaign covered roughly 69,000 compounds. About 8,600 (12%) showed an effect of 50% or more. What follows is part of a selection rich in strong results, with near analogues and random picks from the rest.

System: Plasmodium berghei
Assay: Screen against P. berghei liver stage (PbLuc), transformed with Luciferase, at 10uM
Type: functional, HepG2
Conditions: tested at 10 uM

Structure (SMILES) | INHIBITION
CC(C)Cc1noc(CN2CCCC2c2noc(C3CC3)n2)n1 (stereo not drawn) | -31.5%
COCC(=O)NCC1(COc2cccnc2)C[C@@H](O)[C@@H](O)C1 (stereo partly drawn) | 57.4%
COc1ccc(CNCC2CN(C3CC3)CCO2)cc1C (stereo not drawn) | 10.2%
COc1ccccc1CNC(C)c1ccc(-n2ccnc2)cc1 (stereo not drawn) | 70.3%
Cc1ccc(CN2CC[C@@H]3OCCN(S(C)(=O)=O)[C@H]3CC2)s1 | 34.5%
CCc1c(C)sc2nc3n(CCN4CCCCC4)nc(SC)n3c(=O)c12 | 35.1%
CN(CCN1CCOCC1)C(=O)CCCc1ccccc1 | -57.6%
Cc1ncc(-c2ccncc2)c(C2CCN(C(=O)c3ccco3)CC2)n1 | -21%
CN1CCCCC12CCN(C(=O)c1cccn1C)CC2 | 50.7%
Cc1nc(C2CCCN2C(=O)Cc2cccc(F)c2)nc(O)c1C (stereo not drawn) | 11.1%
COCCn1cc(C(=O)NC2CCS(=O)(=O)C2)c2ccccc2c1=O (stereo not drawn) | 42.8%
CC(C)OCCCNC(=O)c1c(-n2cnnn2)sc2c1CCCC2 | 20.1%
O[C@@H]1CN(Cc2ccncc2)C[C@H]1Oc1ccccc1 | 39.7%
O=C(NCC(F)(F)F)C1=NOC2(CCCNC2)C1 (stereo not drawn) | 52.9%
Cc1nc(C2CCN(C(C)C)CC2)sc1Br | 30.4%
CC1CCCCN1c1nc2c(c(=O)[nH]1)CCN(Cc1ccccn1)C2 (stereo not drawn) | 36.7%
COCCN1CC2(CCOCC2)c2cc(NC(=O)C3CC=CC3)ccc21 | 76.5%
c1ccc(O[C@H]2CO[C@@]3(CCCN(Cc4nccs4)C3)C2)nc1 | 49.7%
O=C(NC1CC1)[C@H]1C[C@H]2OCC[C@H]2N(CC2CCOCC2)C1 | 25.4%
O=c1c(NCCNCCO)c(N2CCN(c3ccccc3)CC2)c1=O | 55.5%
N#Cc1c(Cl)nsc1NCc1ccc(N2CCC(CO)CC2)cc1 | 30.9%
CN(Cc1cccnc1)CC1CC12CCN(Cc1nccs1)CC2 (stereo not drawn) | 45.8%

Structure (SMILES) | INHIBITION
CN1CCC2(CCN(S(=O)(=O)c3ccc(-c4cnco4)s3)CC2)C1 | 28.4%
Cc1cc(-c2ccc(=O)n(C3CCN(C(=O)C4CCC4)CC3)n2)c(C)o1 | -30.9%
c1cncc(COc2ccccc2CNC2CCc3ncnn3C2)c1 (stereo not drawn) | -4.823%
CC(C)Cc1cc(C(=O)N2CCC(N3CCCC3)CC2)cc(O)n1 | 24.4%
Cc1cc(-c2cc(N)c(=O)n(CC(=O)N3CCCC(C)C3)n2)c(C)o1 (stereo not drawn) | 22.35%
CN(C)CCN1C(=O)CCC12CCCN(C(=O)C1CC=CC1)CC2 (stereo not drawn) | -38.1%
Cc1nc(C)n(CC2CN(Cc3cccc(OC(C)C)c3)CCO2)n1 (stereo not drawn) | 45.7%
CCNc1cc2c(nn1)CCN(C(=O)c1ccnc(N(C)C)c1)C2 | 4.59%
N#Cc1ccc(NCc2cccc(COC3CCOCC3)c2)nc1 | 7.58%
CCCn1ncc(C(=O)N2CCCC(OCc3ccccn3)C2)c1C (stereo not drawn) | -38.6%
O=C(C1CCCC1)N1CCCC([C@@H]2C[C@H](C(F)F)n3ncnc3N2)C1 (stereo partly drawn) | 0.788%
CNC(=O)[C@@H]1CCO[C@@H]2CCN(Cc3ccsc3)C[C@H]21 | 31.1%
CCC[C@H]1CN(S(C)(=O)=O)C[C@@H]1NC(=O)CCOCC | 27.6%
Cc1ccc(S(=O)(=O)c2ncccc2CN2CCCCC2)cc1 | 45.2%
O=c1oc2ccccc2n1CCN(CC1CCOC1)C1CC1 (stereo not drawn) | 51.3%
COc1cc(CN(C)C(=O)NC2CC2)ccc1SC | 14.3%
Cn1cc(C2CCCN2C(=O)Cn2c(=O)oc3ccccc32)cn1 (stereo not drawn) | -19.1%
CCCN1CCCN(c2ncccc2C(=O)N2CCCCC2)CC1 | 25.1%
CC(Cn1cc(Br)cn1)C(=O)Nc1ccc(Br)cn1 (stereo not drawn) | 81%
Cc1nc(C)n(CC2CCCN(Cc3cc(C#N)ccc3F)C2)n1 (stereo not drawn) | -2.53%
COc1ccc(Cl)c(NCC(=O)NCC(=O)N2CCCC2)c1 | 24.1%
CCn1cc(CN(C)S(=O)(=O)c2ccc(C)c(C)c2)cn1 | 10.1%

Structure (SMILES) | INHIBITION
Cc1cc(C)n(CC(C)NC(=O)NCc2c(C)cc(C)[nH]c2=O)n1 (stereo not drawn) | 50.8%
Cn1ccnc1CN1C[C@H](N2CCOCC2)[C@@H]2OCCC[C@@H]21 | 37.8%
Cc1cccc(N2N=C(C(=O)NC(C)Cn3cccn3)CCC2=O)c1 (stereo not drawn) | 50.5%
CCC(=O)Nc1cccc(OCC(=O)N(C)Cc2nc(C)c[nH]2)c1 | 3.82%
Cc1ccc(Cl)c(CN2CCC(c3nccn3C(C)C)CC2)c1F | -7.71%
COCCNC(=O)c1cc(OC)ccc1Br | -85%
CC(NCc1cccc(C#N)c1)c1ccccn1 (stereo not drawn) | -21%
CN(CCc1noc(C2CC2)n1)C(=O)CCc1cc2n(n1)CCCNC2 | 46.6%
CCO[C@H]1C[C@@H](O)C12CCN(C(=O)CN1CCCCCC1=O)CC2 | 24.3%
CCCC(O)CN1CCC(=O)N(Cc2ccccc2)Cc2ccccc21 (stereo not drawn) | -30%
Cc1cc(C(F)(F)F)nc(CNC(=O)CCn2cccn2)n1 | 58.1%
CCc1cc(N(C)Cc2noc(CC(C)C)n2)ncn1 | 57.6%
CC(c1nc(C2CC2)no1)N1CCN(CCCN2CCCC2=O)CC1 (stereo not drawn) | -2.53%
CC(C)CS(=O)(=O)N1C[C@@H]2C[C@H](C(=O)N3CCOCC3)[C@H](C1)O2 | 83.2%
Clc1ccc(-c2ccc(C3CNCCO3)nc2)cc1 (stereo not drawn) | 94.6%
CCOCC(=O)N1CCCC2(CCN(c3ccccc3)C2=O)C1 (stereo not drawn) | 33.4%
c1cc(CO[C@H]2CC[C@H]3[C@H]2OCCN3Cc2nccs2)ccn1 | 84.7%
O=C([C@H]1CC[C@@H]2[C@@H](CCN2C2CCOCC2)O1)N1CCOCC1 | 25.6%
O=C([C@H]1C[C@H]2OCC[C@H]2N(CC2CC2)C1)N1CCCC1 | 82.2%
Cc1noc(NC(=O)c2ccc(Br)s2)n1 | 85.9%
O=C(O)Cn1nc(-c2ccccc2F)ccc1=O | 26.4%
O=C(COc1ccccc1NCc1ccoc1)N1CCOCC1 | -5.22%

Structure (SMILES) | INHIBITION
CSCc1noc(CNC(=O)C2CCN(C(=O)C3CCC3)CC2)n1 | 16.7%
Cc1ncsc1CCN(C)C(=O)c1c(O)cccc1O | 25.1%
O=C(NCC1Cn2nnc(-c3ccsc3)c2CO1)N1CCCC1 (stereo not drawn) | 2.26%
COC(=O)C(C)(C)NC(=O)C1CC(=O)N(CC(F)(F)F)C1 (stereo not drawn) | -28.7%
CN(C)c1nc(NCCc2ccnn2C)ncc1F | 42.3%
CCCNC(=O)CCNc1cncc(-n2nc(C)cc2C)n1 | -2.03%
CC(=O)c1cn(CCC(=O)NCCCC(=O)O)c2ccccc12 | -10.2%
O=C(CC1CC1)N1CC[C@H]2[C@@H]1CCC(=O)N2c1cccnc1 | 58.6%
Cc1cc(C)n(CCN2CCOC(CNc3cccnn3)C2)n1 (stereo not drawn) | -39.7%
CCSc1ncc(CN2CCN(c3ccc(C#N)cc3)C(=O)C2)cn1 | 3.73%
Cc1nc(C)n(C2CCCN(C(=O)c3csnn3)C2)n1 (stereo not drawn) | 11.6%
Cc1oc(C)c(C(=O)N2CCCN(c3nccs3)CC2)c1C | -21.7%
Cc1nn(C)cc1-c1cc(C(F)F)n2nc(CCC(=O)O)nc2n1 | 21.9%
CCC(CC)NC(=O)c1cccnc1-n1cccn1 | 55.9%
Cc1nccn1-c1ccc(NS(=O)(=O)c2cccnc2)cn1 | 6.94%
COc1cc(C)ccc1S(=O)(=O)N[C@H]1CN(C(C)=O)C[C@@H]1C1CC1 | 55.2%
Cn1nc(Cn2cccc2)c2c1CN(Cc1ccoc1)C2 | 24.6%
CCn1nc(C)c(CNC(=O)NCC(C)(O)c2ccccc2)c1C (stereo not drawn) | -6.12%
CC1N(c2cnn(C)c2)C(=O)COC12CCN(CC1CC1)CC2 (stereo not drawn) | -5.25%
c1cc(CC2CCCNC2)nc(NCCc2cnccn2)c1 (stereo not drawn) | 32.3%
CCN(Cc1c(C)nn(CC)c1C)S(=O)(=O)c1cnn(C)c1 | 11.8%
O=C(NCCc1ccccn1)C1CC(=O)N(CC(F)(F)F)C1 (stereo not drawn) | 2.3%

Structure (SMILES) | INHIBITION
O=C1[C@H]2CN(Cc3cccs3)C[C@H]2CN1CCN1CCCC1 | 9.97%
COCCNC(=O)C1CN(Cc2ccncc2)Cc2ccnn2C1 (stereo not drawn) | 89.3%
N#Cc1cccnc1N1CCCC(CO)(Cc2ccccc2F)C1 (stereo not drawn) | -17.2%
CCN(C(=O)CN1CCn2c(C)nnc2C1)C1=CCCCC1 | -6.46%
COc1cccc(CC(=O)N2CC[C@@H]3NC(=O)CC[C@@H]32)c1 | -0.554%
Cc1c(C(=O)N2CCCC(C(=O)c3nccn3C)C2)c[nH]c(=O)c1C#N (stereo not drawn) | 25.1%
O=C1NCc2ccccc2CC12CCCN(Cc1ccsc1)C2 (stereo not drawn) | 14.3%
COc1ncccc1NC(=O)C1CCOCC1 | 43.3%
CCc1cc(-c2nccn2-c2ccccc2CN2CCOCC2)on1 | -4.51%
Cc1ccc2c(n1)N(CC(C)C)CCN(C(=O)Cc1ccccn1)C2 | 2.41%
COc1ccc(OC)c(CNCc2ccnc(N3CCOCC3)c2)c1 | -2.53%
O=C(c1cc(Cl)c[nH]1)N1CCCC(c2cc(C(F)(F)F)[nH]n2)C1 (stereo not drawn) | 88.2%
Cc1ccccc1-n1c(C)cc(=O)[nH]c1=O | 33.4%
COc1ccc(F)cc1CSCC(=O)N(C)CCC#N | 13.6%
O=C(O)C1(Cc2ccccc2Cl)CCN(c2ncccc2F)CC1 | 43.5%
CN(C(=O)c1cccn1C)C1CCC(NC(=O)OC(C)(C)C)CC1 (stereo not drawn) | 22.3%
COc1cc(C2CC(=O)NCc3nc4sccn4c32)cc(OC)c1O (stereo not drawn) | 39.3%
O=c1cc(N2CCNCC2)cnn1CCc1ccc(F)cc1 | 32.8%
CN(C)C(=O)NC1COC2(CCN(Cc3ccccc3)CC2)C1 (stereo not drawn) | 37.5%
Cc1cccc2c1nc1n2[C@@H](CNC(=O)C2CCOCC2)COC1 | 43.4%
